Assay results: PubChem BioAssay (EPA / NIEHS)
Results filed as inconclusive are left out. Calls of active or inactive are those of the source. Rule for the calls, unless noted: active = hit-call score of the fitted dose curve at least 0.9, where 1 is the maximum; inconclusive = response in the unintended direction; inactive = score below 0.9.

Tests used:
[1] = molecular target: human RAR-related Orphan Receptor gamma (RORg), RORC (gene 6097) (UniProt P51449); test: ATG_RORg_TRANS: Attagene TRANS-FACTORIAL HepG2 Assay for human RAR-related Orphan Receptor gamma (RORg) (AID 2283011)
human RAR-related Orphan Receptor gamma (RORg), RORC (gene 6097), sequence (P51449 whole entry, looked up, the tested form may be a part): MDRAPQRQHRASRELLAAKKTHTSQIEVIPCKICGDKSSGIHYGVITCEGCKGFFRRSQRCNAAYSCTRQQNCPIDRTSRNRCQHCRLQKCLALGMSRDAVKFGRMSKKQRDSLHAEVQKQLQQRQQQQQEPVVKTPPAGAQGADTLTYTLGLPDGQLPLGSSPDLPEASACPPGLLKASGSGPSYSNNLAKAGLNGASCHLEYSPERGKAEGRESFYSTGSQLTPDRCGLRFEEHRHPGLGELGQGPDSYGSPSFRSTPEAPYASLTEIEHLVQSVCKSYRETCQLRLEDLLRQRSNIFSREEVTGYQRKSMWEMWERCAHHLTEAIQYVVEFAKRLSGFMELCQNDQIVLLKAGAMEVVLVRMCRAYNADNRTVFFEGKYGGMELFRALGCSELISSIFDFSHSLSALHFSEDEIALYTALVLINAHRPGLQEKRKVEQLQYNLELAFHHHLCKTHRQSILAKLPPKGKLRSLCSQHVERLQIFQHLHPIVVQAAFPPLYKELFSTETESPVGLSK
Procedure, shortened: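 Chimeric RORg-Gal4 transactivation in transfected HepG2; 24 h exposure; RT-PCR/capillary electrophoresis readout of reporter mRNA, DMSO baseline.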

[2] = molecular target: Retinoic acid receptor RXR-alpha (Homo sapiens) (UniProt P19793); test: ATG_RXRa_TRANS: Attagene TRANS-FACTORIAL HepG2 Assay for human Retinoid X Receptor alpha (RXRa) (AID 2283012)
Retinoic acid receptor RXR-alpha (Homo sapiens), sequence (P19793 whole entry, looked up, the tested form may be a part): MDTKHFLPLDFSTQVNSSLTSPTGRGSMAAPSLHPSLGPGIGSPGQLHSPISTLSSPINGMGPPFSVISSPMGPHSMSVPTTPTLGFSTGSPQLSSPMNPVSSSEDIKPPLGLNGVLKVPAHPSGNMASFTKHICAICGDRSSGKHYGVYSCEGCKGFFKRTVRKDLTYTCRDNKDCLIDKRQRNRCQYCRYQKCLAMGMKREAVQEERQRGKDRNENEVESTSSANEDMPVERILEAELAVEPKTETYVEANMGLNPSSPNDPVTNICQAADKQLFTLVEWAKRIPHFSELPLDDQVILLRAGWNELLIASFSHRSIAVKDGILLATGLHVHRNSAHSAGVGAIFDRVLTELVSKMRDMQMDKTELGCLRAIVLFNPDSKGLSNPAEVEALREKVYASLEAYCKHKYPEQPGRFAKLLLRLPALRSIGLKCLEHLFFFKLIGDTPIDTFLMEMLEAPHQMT
Procedure, shortened: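 Transient transfection of human HepG2 with multiple GAL4-UAS reporter constructs; 24 h compound exposure; total RNA isolated, reverse-transcribed, PCR-amplified, 6-FAM labelled, HpaI-cut, resolved by capillary electrophoresis. Positive-direction fit versus DMSO.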

[3] = molecular target: human Retinoid X Receptor beta (RXRb), RXRB (gene 6257) (UniProt P28702); test: ATG_RXRb_TRANS: Attagene TRANS-FACTORIAL HepG2 Assay for human Retinoid X Receptor beta (RXRb) (AID 2283013)
human Retinoid X Receptor beta (RXRb), RXRB (gene 6257), sequence (P28702 whole entry, looked up, the tested form may be a part): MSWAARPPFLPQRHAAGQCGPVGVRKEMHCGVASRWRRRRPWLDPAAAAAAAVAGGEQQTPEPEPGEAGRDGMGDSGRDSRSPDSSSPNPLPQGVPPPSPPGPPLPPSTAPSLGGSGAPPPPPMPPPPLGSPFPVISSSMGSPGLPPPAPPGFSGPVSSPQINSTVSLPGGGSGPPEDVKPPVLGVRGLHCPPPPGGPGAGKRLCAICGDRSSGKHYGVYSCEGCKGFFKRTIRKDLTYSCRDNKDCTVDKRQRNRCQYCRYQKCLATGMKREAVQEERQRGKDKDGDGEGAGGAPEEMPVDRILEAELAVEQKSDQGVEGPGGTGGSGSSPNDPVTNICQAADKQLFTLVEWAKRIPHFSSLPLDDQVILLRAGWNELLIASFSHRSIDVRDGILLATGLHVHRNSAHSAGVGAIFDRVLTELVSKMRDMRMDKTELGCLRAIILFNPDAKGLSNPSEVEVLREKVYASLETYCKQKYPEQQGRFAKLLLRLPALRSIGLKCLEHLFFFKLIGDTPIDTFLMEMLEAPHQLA
Procedure, shortened: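 Transfect HepG2 with GAL4-UAS multi-reporter constructs (chimeric NR-Gal4, TRANS format); dose compound 24 h; isolate RNA, RT-PCR, FAM primer extension, HpaI digest; quantify by capillary electrophoresis; positive direction vs DMSO.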

[4] = molecular target: human Thyroid Receptor alpha (THRa1), THRA (gene 7067) (UniProt P10827); test: ATG_THRa1_TRANS: Attagene TRANS-FACTORIAL HepG2 Assay for human Thyroid Receptor alpha (THRa1) (AID 2283014)
human Thyroid Receptor alpha (THRa1), THRA (gene 7067), sequence (P10827 whole entry, looked up, the tested form may be a part): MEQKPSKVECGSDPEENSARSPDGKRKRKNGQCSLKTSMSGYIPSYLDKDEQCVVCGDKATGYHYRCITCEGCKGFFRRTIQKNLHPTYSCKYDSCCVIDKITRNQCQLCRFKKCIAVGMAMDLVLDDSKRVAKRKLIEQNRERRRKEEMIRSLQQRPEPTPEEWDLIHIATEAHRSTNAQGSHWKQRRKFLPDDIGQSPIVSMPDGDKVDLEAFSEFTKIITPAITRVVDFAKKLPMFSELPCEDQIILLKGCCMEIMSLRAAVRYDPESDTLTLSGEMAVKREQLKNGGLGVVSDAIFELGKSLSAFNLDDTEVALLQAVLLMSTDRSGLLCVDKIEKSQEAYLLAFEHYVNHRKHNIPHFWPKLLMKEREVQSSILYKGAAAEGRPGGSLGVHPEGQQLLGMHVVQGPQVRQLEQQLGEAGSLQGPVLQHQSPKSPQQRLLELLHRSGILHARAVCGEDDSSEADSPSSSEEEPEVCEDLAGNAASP
Procedure, shortened: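 Measured here is mRNA from a GAL4-UAS reporter in transfected HepG2 cells carrying a Gal4-fused receptor, 24 h post-dose. DMSO served as negative control and baseline.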

[5] = molecular target: human Vitamin D Receptor (VDR), VDR (gene 7421) (UniProt P11473); test: ATG_VDR_TRANS: Attagene TRANS-FACTORIAL HepG2 Assay for human Vitamin D Receptor (VDR) (AID 2283022)
human Vitamin D Receptor (VDR), VDR (gene 7421), sequence (P11473 whole entry, looked up): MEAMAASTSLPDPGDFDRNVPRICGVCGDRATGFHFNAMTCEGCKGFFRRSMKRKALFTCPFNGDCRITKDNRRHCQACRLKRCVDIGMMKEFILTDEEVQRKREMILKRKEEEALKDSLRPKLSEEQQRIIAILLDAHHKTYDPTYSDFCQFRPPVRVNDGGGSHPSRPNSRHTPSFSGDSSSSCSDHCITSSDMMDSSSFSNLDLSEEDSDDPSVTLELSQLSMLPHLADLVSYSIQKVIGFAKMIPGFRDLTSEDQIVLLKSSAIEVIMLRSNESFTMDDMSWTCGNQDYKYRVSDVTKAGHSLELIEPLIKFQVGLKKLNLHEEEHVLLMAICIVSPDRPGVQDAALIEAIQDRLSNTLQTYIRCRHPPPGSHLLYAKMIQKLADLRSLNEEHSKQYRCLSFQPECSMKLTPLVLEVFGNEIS
Procedure, shortened: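 Multiplexed TRANS reporter in HepG2; 24 h treatment; reporter mRNA by RT-PCR plus capillary electrophoresis; upregulation scored relative to DMSO.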

[6] = read-out: E-selectin (Homo sapiens) (UniProt P16581); test: BSK_3C_Eselectin: BioMAP Diversity Plus: 3C Assay for Eselectin Biomarker Activity (AID 2283015; active = hit-call score of the fitted dose curve at least 0.9, where 1 is the maximum; inactive = score below 0.9;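 for outcome: cell surface E-selectin protein quantified by ELISA 24 h after dosing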); settings: primary human endothelial cells (HUVEC); actives raise or lower the signal
Procedure, shortened: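 Endpoint derived by bidirectional fitting against DMSO vehicle; signal is ELISA-detected E-selectin from primary HUVEC at 24 h post-dosing, with parallel SRB staining (0.1% SRB, 560 nm) flagging cytotoxicity.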

[7] = read-out: Interleukin-1 alpha (IL1a), IL1A (gene 3552); test: BSK_BE3C_IL1a: BioMAP Diversity Plus: BE3C Assay for Interleukin-1 alpha (IL1a) Biomarker Activity (AID 2283016; active = hit-call score of the fitted dose curve at least 0.9, where 1 is the maximum; inactive = score below 0.9); settings: primary human bronchial epithelial cells; actives raise or lower the signal
Procedure, shortened: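 BE3C primary human bronchial epithelium; cpd 24 h; IL-1a by ELISA; bidirectional fit vs DMSO; parallel SRB (0.1% SRB, 10% TCA fix, 560 nm) for cytotoxicity.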

[8] = read-out: Monocyte Chemoattractant Protein-1 (MCP1), CCL2 (gene 6347); test: BSK_3C_MCP1: BioMAP Diversity Plus: 3C Assay for Monocyte Chemoattractant Protein-1 (MCP1) Biomarker Activity (AID 2283017; active = hit-call score of the fitted dose curve at least 0.9, where 1 is the maximum; inactive = score below 0.9); settings: primary human endothelial cells (HUVEC); actives raise or lower the signal
Procedure, shortened: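 Using human vascular primary endothelium, researchers measured MCP-1 by ELISA 24 h after treatment, with DMSO serving as negative control for bidirectional fitting.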

[9] = read-out: Monocyte Chemoattractant Protein-1 (MCP1), CCL2 (gene 6347); test: BSK_4H_MCP1: BioMAP Diversity Plus: 4H Assay for Monocyte Chemoattractant Protein-1 (MCP1) Biomarker Activity (AID 2283018; active = hit-call score of the fitted dose curve at least 0.9, where 1 is the maximum; inactive = score below 0.9); settings: primary human endothelial cells (HUVEC); actives raise or lower the signal
Procedure, shortened: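 ELISA read-out of MCP-1 from human vascular endothelial primary cells taken at 24 hours after compound exposure. Activity was fitted in both directions relative to DMSO, which served as negative control.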

[10] = read-out: Human Leukocyte Antigen - DR isotype (HLADR), HLA-DRA (gene 3122); test: BSK_3C_HLADR: BioMAP Diversity Plus: 3C Assay for Human Leukocyte Antigen - DR isotype (HLADR) Biomarker Activity (AID 2283019; active = hit-call score of the fitted dose curve at least 0.9, where 1 is the maximum; inactive = score below 0.9;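 note: ELISA of cell-surface HLA-DR on HUVEC 24 h after dosing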); settings: primary human endothelial cells (HUVEC); actives raise or lower the signal
Procedure, shortened: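 Compound added to primary HUVEC cultures, 24 h incubation, then HLA-DR determined by ELISA; endpoint derived by bidirectional fitting relative to DMSO negative control.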

[11] = read-out: Interleukin-8 (IL8), CXCL8 (gene 3576); test: BSK_3C_IL8: BioMAP Diversity Plus: 3C Assay for Interleukin-8 (IL8) Biomarker Activity (AID 2283020; active = hit-call score of the fitted dose curve at least 0.9, where 1 is the maximum; inactive = score below 0.9); settings: primary human endothelial cells (HUVEC); actives raise or lower the signal
Procedure, shortened: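 ELISA read-out of IL-8 from human umbilical vein endothelium, measured 24 h after chemical dosing. Activity is expressed relative to DMSO negative control, with both increases and decreases fitted.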

[12] = read-out: Monokine induced gamma interferon (MIG), CXCL9 (gene 4283); test: BSK_3C_MIG: BioMAP Diversity Plus: 3C Assay for Monokine induced gamma interferon (MIG) Biomarker Activity (AID 2283021; active = hit-call score of the fitted dose curve at least 0.9, where 1 is the maximum; inactive = score below 0.9); settings: primary human endothelial cells (HUVEC); actives raise or lower the signal
Procedure, shortened: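 Read-out is ELISA detection of MIG on human umbilical vein endothelial cells, taken 24 h after dosing. Gain or loss of signal was scored relative to DMSO controls using bidirectional curve fitting.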

[13] = BSK_3C_SRB: Viability Assessment in the BioMAP Diversity Plus: 3C Assay (AID 2283023; active = hit-call score of the fitted dose curve at least 0.9, where 1 is the maximum; inactive = score below 0.9;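 note: fitted both ways against DMSO so a hit may be signal rise or drop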); settings: primary human endothelial cells (HUVEC)
Procedure, shortened: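 Overt cytotoxicity is gauged in parallel confluent HUVEC cultures by SRB total-protein staining at the time of biomarker measurement, 24 h after dosing. Gain or loss of signal is fitted versus DMSO.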

[14] = read-out: Matrix Metallopeptidase 1 (MMP1), MMP1 (gene 4312); test: BSK_BE3C_MMP1: BioMAP Diversity Plus: BE3C Assay for Matrix Metallopeptidase 1 (MMP1) Biomarker Activity (AID 2283024; active = hit-call score of the fitted dose curve at least 0.9, where 1 is the maximum; inactive = score below 0.9); settings: primary human bronchial epithelial cells; actives raise or lower the signal
Procedure, shortened: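 Human bronchial epithelial cells (BE3C system) exposed to compound for 24 h; MMP1 then quantified by ELISA. Activity was fitted in both directions relative to DMSO.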

[15] = BSK_3C_Vis: BioMAP Diversity Plus: 3C Assay for Morphology Visualization (AID 2283025; active = hit-call score of the fitted dose curve at least 0.9, where 1 is the maximum; inactive = score below 0.9;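 note: fitted both ways so gain or loss versus DMSO counts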); settings: primary human endothelial cells (HUVEC)
Procedure, shortened: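 Chemicals were added to primary human umbilical vein endothelium, cells were incubated 24 h, and morphology was then visualized by light microscopy. Gain or loss of signal was fitted bidirectionally relative to DMSO.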

[16] = read-out: Pselectin, SELP (gene 6403); test: BSK_4H_Pselectin: BioMAP Diversity Plus: 4H Assay for Pselectin Biomarker Activity (AID 2283026; active = hit-call score of the fitted dose curve at least 0.9, where 1 is the maximum; inactive = score below 0.9); settings: primary human endothelial cells (HUVEC); actives raise or lower the signal
Procedure, shortened: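 ELISA read-out of P-selectin on human umbilical vein endothelium after 24 h of dosing. Values derive from bidirectional fitting relative to DMSO. Parallel SRB protein staining flagged overt cytotoxicity.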

[17] = BSK_4H_SRB: Viability Assessment in the BioMAP Diversity Plus: 4H Assay (AID 2283027; active = hit-call score of the fitted dose curve at least 0.9, where 1 is the maximum; inactive = score below 0.9;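 note: cells exposed to compound for 24 h before staining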); settings: primary human endothelial cells (HUVEC)
Procedure, shortened: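 Human umbilical vein endothelial cells, 24 h after chemical dosing; total protein measured by 0.1% sulforhodamine B staining after 10% TCA fixation, read at 560 nm. Bidirectional fitting against DMSO.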

[18] = BSK_BE3C_SRB: Viability Assessment in the BioMAP Diversity Plus: BE3C Assay (AID 2283028; active = hit-call score of the fitted dose curve at least 0.9, where 1 is the maximum; inactive = score below 0.9); settings: primary human bronchial epithelial cells
Procedure, shortened: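 SRB total-protein staining (0.1%, after TCA fixation) of chemically dosed human bronchial epithelial primary cells at 24 h; DMSO serves as the negative control for bidirectional curve fitting.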

[19] = read-out: Thrombomodulin, THBD (gene 7056); test: BSK_3C_Thrombomodulin: BioMAP Diversity Plus: 3C Assay for Thrombomodulin Biomarker Activity (AID 2283029; active = hit-call score of the fitted dose curve at least 0.9, where 1 is the maximum; inactive = score below 0.9); settings: primary human endothelial cells (HUVEC); actives raise or lower the signal
Procedure, shortened: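 Read-out is ELISA of thrombomodulin on human umbilical vein endothelium 24 h after chemical dosing. Gain or loss of signal is scored relative to DMSO. Overt cytotoxicity is checked in parallel cultures by sulforhodamine B staining.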

E-selectin (Homo sapiens), sequence (P16581 whole entry, looked up): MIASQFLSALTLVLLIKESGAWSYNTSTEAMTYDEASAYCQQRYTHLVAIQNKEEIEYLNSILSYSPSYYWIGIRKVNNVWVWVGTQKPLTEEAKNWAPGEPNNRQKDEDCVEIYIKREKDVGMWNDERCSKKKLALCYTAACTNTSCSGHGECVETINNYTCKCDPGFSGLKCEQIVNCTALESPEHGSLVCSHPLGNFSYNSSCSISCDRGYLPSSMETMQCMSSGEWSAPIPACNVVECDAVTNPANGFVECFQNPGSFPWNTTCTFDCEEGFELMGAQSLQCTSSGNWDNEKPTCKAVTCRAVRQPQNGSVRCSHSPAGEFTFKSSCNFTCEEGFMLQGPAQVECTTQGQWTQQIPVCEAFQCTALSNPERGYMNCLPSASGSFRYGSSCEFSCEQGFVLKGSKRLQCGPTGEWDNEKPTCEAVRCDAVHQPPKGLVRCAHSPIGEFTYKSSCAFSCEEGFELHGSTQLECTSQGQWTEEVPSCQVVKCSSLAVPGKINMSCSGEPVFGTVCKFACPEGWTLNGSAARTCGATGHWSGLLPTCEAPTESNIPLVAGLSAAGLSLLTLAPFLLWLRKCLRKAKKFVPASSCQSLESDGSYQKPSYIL

CCCCCCCCCC[N+](C)(CCCCCCCCCC)CCC[Si](OC)(OC)OC
outcome [1]: inactive
outcome [2]: inactive
outcome [3]: inactive
outcome [4]: inactive
outcome [5]: inactive

C=CCCCCCCCCOC(C)=O
outcome [1]: inactive
outcome [2]: inactive
outcome [3]: inactive
outcome [4]: inactive

CCC[Si](OC)(OC)OC
outcome [1]: inactive
outcome [2]: inactive
outcome [3]: inactive
outcome [4]: inactive
outcome [5]: inactive

COC(C=C(C)CCC=C(C)C)OC
outcome [1]: inactive
outcome [2]: inactive
outcome [3]: inactive
outcome [5]: inactive

CC1(C)CC(O)CC(C)(C)N1[O]
outcome [1]: inactive
outcome [2]: inactive
AC50 [6]: 0.0621 µM (active)
outcome [7]: inactive
outcome [8]: inactive
outcome [9]: inactive
outcome [10]: inactive
outcome [11]: inactive
outcome [12]: inactive
outcome [5]: inactive
outcome [13]: inactive
outcome [14]: inactive
outcome [15]: inactive
outcome [16]: inactive
outcome [17]: inactive
outcome [18]: inactive
outcome [19]: inactive

CC(C)CC(=O)OCc1ccccc1
outcome [1]: inactive
outcome [3]: inactive

CC(C)=CCl
outcome [1]: inactive
outcome [2]: inactive
outcome [4]: inactive

C=C(C)C1CC=C(C)CC1 (stereo not drawn)
outcome [1]: inactive
outcome [3]: inactive

O=S(=O)(O)c1ccc(N=Nc2c(O)ccc3ccccc23)cc1
outcome [1]: inactive
outcome [2]: inactive
outcome [3]: inactive

CCC(C)C(=O)OCCc1ccccc1 (stereo not drawn)
outcome [1]: inactive
outcome [2]: inactive
outcome [3]: inactive
outcome [4]: inactive

CN1CCN(C)CC1
outcome [1]: inactive
outcome [2]: inactive
outcome [4]: inactive
outcome [5]: inactive

Cc1cc(C)c(C=O)c(C)c1
outcome [1]: inactive
outcome [2]: inactive
outcome [3]: inactive
outcome [4]: inactive
outcome [5]: inactive

CC(=O)CCC1=C(C)CCCC1(C)C
outcome [1]: inactive
outcome [2]: inactive
AC50 [3]: 19.6 µM (active)
outcome [4]: inactive
outcome [5]: inactive

CC(=O)/C=C/C1C(C)=CCCC1(C)C (stereo not drawn)
outcome [1]: inactive
outcome [2]: inactive
AC50 [3]: 31.3 µM (active)
outcome [4]: inactive
outcome [5]: inactive

Fc1ccc(Br)cc1
outcome [1]: inactive
outcome [2]: inactive
AC50 [3]: 156 µM (active)
outcome [6]: inactive
outcome [7]: inactive
outcome [8]: inactive
outcome [9]: inactive
outcome [10]: inactive
outcome [11]: inactive
outcome [12]: inactive
outcome [5]: inactive
outcome [13]: inactive
outcome [14]: inactive
outcome [15]: inactive
outcome [16]: inactive
outcome [17]: inactive
outcome [18]: inactive
outcome [19]: inactive

Nc1cccc(N)n1
outcome [1]: inactive
outcome [2]: inactive
outcome [3]: inactive
outcome [6]: inactive
outcome [7]: inactive
outcome [8]: inactive
outcome [9]: inactive
outcome [10]: inactive
outcome [11]: inactive
outcome [12]: inactive
outcome [5]: inactive
outcome [13]: inactive
outcome [14]: inactive
outcome [15]: inactive
outcome [16]: inactive
outcome [17]: inactive
outcome [18]: inactive
